Compound activity: PubChem, The Scripps Research Institute Molecular Screening Center
KLK7 zymogen act: proKLK7 (human) activation, primary screen; P49862; purified proKLK7, EDANS-DABCYL substrate fluorescence; 100% is mature enzyme control, 0% vehicle; activation, % at 7 µM; 0.9% of 370,000 active; AID 652039;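 active means activation above the mean of all tested compounds plus 3 SD, computed per campaign excluding outliers beyond control limits, cut at about 13% in these data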
PLCb3 inh: inhibitors of human phospholipase C beta3 | AID 720704 | inhibition, % at 12.2 µM | Purified PLC-beta3, fluorogenic substrate, fluorescence | Q01970 | 0.18% of 370,000 active; in the data active means inhibition above about 11%;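 further: 0% = median of compound wells on plate and 100% = full blocker control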
ADAM10 inh: ADAM10 inhibition, QFRET primary screen | 0.62% of 370,000 active | O14672 | recombinant ADAM10, EDANS/DABCYL FRET peptide cleavage, 3 h | inhibition, % at 7 µM;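 active means inhibition above a per-campaign cutoff equal to the mean of compounds falling between control-based bounds plus 3 SD, cut at about 20% in these data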;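 further: 0% = DMSO wells while the 100% control is not disclosed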
HGIII-sPLA2 inh: Blocks human group III sPLA2 activity; inhibition, % at 12.2 µM; AID 743126; 0.56% of 370,000 active; Q9NZ20; QFRET BODIPY PC-A2 liposome hydrolysis, fluorescence;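 active means inhibition above mean plus 3 SD of compounds lying within the high and low control bounds, cut at about 19% in these data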;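 further: 0% = median of test compound wells and 100% = no enzyme DMSO wells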
PLC-gamma1 inh: blocks human PLC-gamma1 enzyme activity | P19174 | purified PLC-gamma1, fluorogenic substrate, fluorescence | inhibition, % at 12.2 µM | 0.84% of 370,000 active | AID 720700; in the data active means inhibition above about 9.5%
Target sequence (P19174 whole entry, looked up): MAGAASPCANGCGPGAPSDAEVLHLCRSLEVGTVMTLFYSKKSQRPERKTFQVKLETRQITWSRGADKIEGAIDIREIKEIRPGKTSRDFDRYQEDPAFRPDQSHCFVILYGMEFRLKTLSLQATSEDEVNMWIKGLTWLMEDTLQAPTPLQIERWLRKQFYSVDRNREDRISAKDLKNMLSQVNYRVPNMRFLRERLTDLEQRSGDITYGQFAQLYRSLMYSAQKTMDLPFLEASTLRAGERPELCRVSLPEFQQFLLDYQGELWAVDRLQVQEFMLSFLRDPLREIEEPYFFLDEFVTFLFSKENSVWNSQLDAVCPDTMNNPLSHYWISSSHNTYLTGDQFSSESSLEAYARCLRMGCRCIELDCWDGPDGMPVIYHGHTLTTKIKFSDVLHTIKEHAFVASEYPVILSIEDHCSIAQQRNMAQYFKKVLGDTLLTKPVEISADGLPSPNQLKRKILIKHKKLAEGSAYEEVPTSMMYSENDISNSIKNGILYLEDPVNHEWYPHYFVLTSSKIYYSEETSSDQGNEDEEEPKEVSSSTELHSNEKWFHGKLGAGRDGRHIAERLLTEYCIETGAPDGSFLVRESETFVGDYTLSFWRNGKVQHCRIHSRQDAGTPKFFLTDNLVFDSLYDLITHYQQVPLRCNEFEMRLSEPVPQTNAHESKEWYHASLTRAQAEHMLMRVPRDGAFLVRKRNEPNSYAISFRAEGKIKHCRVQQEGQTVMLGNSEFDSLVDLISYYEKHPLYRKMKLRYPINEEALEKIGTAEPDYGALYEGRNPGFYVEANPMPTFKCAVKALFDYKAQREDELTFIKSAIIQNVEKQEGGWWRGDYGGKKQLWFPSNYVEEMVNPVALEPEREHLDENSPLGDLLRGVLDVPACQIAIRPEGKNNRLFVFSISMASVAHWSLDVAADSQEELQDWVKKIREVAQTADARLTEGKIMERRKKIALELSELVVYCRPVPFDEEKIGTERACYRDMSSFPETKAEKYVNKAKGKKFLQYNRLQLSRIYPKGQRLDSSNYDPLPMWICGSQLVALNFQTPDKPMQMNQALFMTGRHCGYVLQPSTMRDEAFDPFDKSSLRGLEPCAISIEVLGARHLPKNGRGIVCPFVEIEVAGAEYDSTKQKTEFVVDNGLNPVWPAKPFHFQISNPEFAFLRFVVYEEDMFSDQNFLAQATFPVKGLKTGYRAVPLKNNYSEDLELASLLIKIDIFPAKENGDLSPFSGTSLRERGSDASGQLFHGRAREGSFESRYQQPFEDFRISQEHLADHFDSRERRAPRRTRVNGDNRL
ADAM17 inh: ADAM17 inhibition, QFRET primary screen; inhibition, % at 6.95 µM; recombinant ADAM17, EDANS/DABCYL FRET peptide cleavage; P78536; 0.83% of 370,000 active;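 active means inhibition above the mean of compounds lying between control limits plus 3 SD, set per campaign, cut at about 8.5% in these data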;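 further: 0% = DMSO-only wells as the low control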
An asterisk follows results filed as active; i = inactive; nt = no result shown. This is a sample that favours compounds with a hit; in the whole collection about 3.4% have one here.

SMILES	KLK7 zymogen act	PLCb3 inh	ADAM10 inh	HGIII-sPLA2 inh	PLC-gamma1 inh	ADAM17 inh
CCCCn1nnnc1C(c1ccccc1)N1CCN(c2ccc(C)cc2)CC1 (stereo not given)	0	11*	8	0	-2	2
CCC1(C(=O)O)NC(c2cc(OC)ccc2O)C2C(=O)N(Cc3ccccc3)C(=O)C21 (stereo not given)	-1	-3	22*	-4	-3	1
O=C(CCCSc1nc(-c2ccco2)cc(C(F)(F)F)n1)Nc1ccc2c(c1)OCO2	0	-4	26*	-14	-1	5
NNc1nc2c(Cl)ccc(Cl)c2s1	0	-14	5	22*	-14	-3
Cc1nc(C(=O)O)cc2c1[nH]c1ccccc12	59*	i	i	5	i	-498
COc1ccc(N=C2SC(CC(=O)Nc3ccccc3)C(=O)N2Cc2ccccn2)cc1 (stereo not given)	1	-1	5	-18	0	-1
CCN(CC)CCNC(=O)c1ccc(NC(=O)c2ccc(S(=O)(=O)N(C)c3ccccc3OC)cc2)cc1	1	-9	-10	-7	0	-7
CC(=O)N(Cc1ccccc1)c1ccc(C(=O)O)cc1	0	8	-1	11	9.7*	5
CC1=CC(C)(C)NC(=S)N1c1ccc2ccccc2c1	0	-6	-20	11	-3	-11
COC(=O)[C@]12C[C@H](CC(=O)N3CCCCC3)C(=O)N(Cc3cccc4ccccc34)C1=C[C@H](C(C)C)O[C@@H]2C1CC1	1	2	9	-1	0	1
COC(=O)[C@]12C[C@H](CC(=O)NCc3cccs3)C(=O)N(Cc3ccco3)C1=C[C@H](C1CCCC1)O[C@@H]2C	0	2	0	-14	1	1
O=C1CCCCC1CCS(=O)(=O)NCc1ccccc1 (stereo not given)	0	1	-2	1	-2	-1
CN(C)c1nc(N(C)C)nc(N(C)C)n1	1	2	-16	13	9.6*	-5
Cc1cc(C)nc(SCCN2CCCCC2)n1	1	-9	7	4	13*	7
Nc1c(-c2cccc(Cl)c2)cnn1-c1cccc(C(F)(F)F)c1	0	6	19	3	7	8.6*
CCCCNC(=O)C1=C(N)C(C(=O)Nc2ccc(C)c(S(=O)(=O)N3CCCCC3)c2)SC1=Nc1ccc(C)cc1C (stereo not given)	-1	5	40*	-38	6	16*
O=C(NCc1ccccc1)[C@@H]1CCCN1C(=O)[C@H]1CCCN1C(=O)c1cccs1	0	11*	-1	2	-2	2
Cn1cc(-c2csc(C(C)(O)c3cccc(F)c3)n2)cn1 (stereo not given)	0	-3	-17	12	10*	-6
Cc1cc(/C=N/n2c(COc3ccccc3)nc3ccccc3c2=O)c(O)c([N+](=O)[O-])c1	0	-19	18	39*	-19	7
O=C(CSc1cccc[n+]1[O-])Nc1cc([N+](=O)[O-])ccc1Cl	0	2	2	-2	1	-5
Nc1ccc(N=Nc2ccccc2)c(N)n1	1	-8	-30	23*	-3	-1
COC(=O)C1=C(C)NC(C)=C(C(=O)OC)C1c1cn(-c2ccccc2)nc1-c1ccco1	55*	-143	-139	-9	-92	-27
Cc1nc2ncnn2c(C)c1CCC(=O)O	0	9	0	6	10*	3
CNC(=O)COC(=O)c1cc(-c2ccco2)nc2ccccc12	130*	i	i	-7	i	-149
COc1ccc(C=NNC(=S)Nc2ccc(F)cc2)cc1OC	-2	-2	2	23*	0	0
COc1cc(-c2cc(C(=O)Nc3ccc(O)cc3)c3ccccc3n2)cc(OC)c1OC	0	-28	15	-17	-15	2
CC1(c2ccccc2)NC(=O)N(CC(=O)Nc2ccc3c(c2)OCO3)C1=O (stereo not given)	0	2	-5	-6	1	0
